These results are taken from the OligoGym collection.
Note: reference of the scale not given here.

This test deals with TDRKH. As to the kind of experiment: pooled miR-30 sensor sort-seq; sequence = guide strand. The conditions noted are these: shRNA.
ATGTCCTTCAACATGTCTGGGA: the sensor-assay potency score (higher = more potent) was -0.897. The value for TTTAATATTGGCTCCTTGCCGG was -0.28; that for TTTTCTTCTATGTCTTCAGGAA was 0.0327; that for TCTGTGTCCACATCAATCCGAG was -0.281. Turning to TTGTAGGTAAAGGTGCTGCTAC, the sensor-assay potency score (higher = more potent) was -0.223. In the case of TATAAGTAGATCTTTGGCCAAG, the sensor-assay potency score (higher = more potent) is -1.04.

In turn, TTGTGTACTAATTCTAGCCCAA had a sensor-assay potency score (higher = more potent) of 0.0219.

As for TTAATATTGGCTCCTTGCCGGC, the sensor-assay potency score (higher = more potent) was -1.54. The value for ATCTTCTGAAACTTTCTCCAGT was -0.507. Then TTATAAGTCTTGATAGTAGTAA, with -0.315; and TTGATAGTAGTAATGTCCCTTC, with -0.374. Then TTGGTCTCAGTGAGCAACGTGC, with -0.522.
